The full ranking holds about 25,000 sequences; the median of “ln(normalized median fluorescence intensity)” is about 7.1, and the highest 2% start at about 10. The full list was thinned out, with the highest values kept by preference.
Tested on: PfSIP2 AP2 domain 1 (GST-tagged)
Experiment: gcPBM binding intensity (ln(normalized median fluorescence intensity)); higher = stronger DNA binding
How it was run: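 Binding of GST-tagged P. falciparum DNA-binding domains, expressed in E. coli and used at about 25 μg on average, was carried out for 1 h in 1× PBS containing 1% milk, 0.2 mg/ml BSA, 0.5% salmon testes DNA and 0.03% Triton X-100. The target was an Agilent 4 × 180k array of primer-extended double-stranded 36-bp intergenic genomic probes plus negative controls, read with Alexa488 anti-GST antibody at 488 nm. Binding intensity is the highest Masliner-normalised natural-log median intensity across replicate spots of either probe orientation.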

Sequence | gcPBM binding intensity (ln)
TATATAGAGAGATATGCACACTGTATGAATGCCCCC [CACACA_site5476] | 9.53
AATTGAGAAGTGTGTTGTACATAATGGCACATACCT [XGTACX_site1370] | 7.22
ATATGACATAAAACATGTACATGTTCATAAATATAT [XGTACX_site1923] | 7.07
AATATTTGCCTATGTTGTACTGACATTTTTTTAAGT [XGTACX_site6836] | 7.06
TATTAAATTTATCGGAGTACATTTAAATGTATATAC [XGTACX_site7975] | 7.13
AAAATATAAAGTATTTGTACATAATATATTTTTAAA [XGTACX_site3494] | 6.81
AAAAAAAAATTATTCACACATATATATATATATATA [CACACA_site5579] | 9.38
TAAATTATATTATGCACACTTAAAAATATATTTAAC [CACACA_site3512] | 9.01
ATACACACAGCCTAAACATGCATATAGAAAAAAGAA [TGCATGCA_site1028] | 7.4
TGCTTTTCTTTTTGCACACTTATGCATATATATATA [CACACA_site2583] | 9.5
GAAATTTTTAATGTGGTGCACAGGAAATTTTTTCTT | 11
TATGTTTACATATACGTGCACATGAATGTATACATT [GTGCAC_site9894] | 9.69
AACAAGTTGCATGGTGCACACATGTATATATATCTA [CACACA_site2548] | 11.6
AGCATTTTAAGTTATACACACATTTTGAATCTATAT [CACACA_site7599] | 6.89
TATATATATAGAAATGCATGTTAATAAAAGTTATAA [TGCATGCA_site947] | 8.13
ATATATATTATATAGTGTACCTATGTATAATAATAT [XGTACX_site1683] | 7.16
ACCTATGTATATTATACACACTCCAAACTATTATTT [CACACA_site1817] | 7.19
AAAATTTATATAGGCACACAAATAAATTAATACATA [CACACA_site1418] | 6.76
TATATATATATATGTGGTACATAAAATTATTATTTT [XGTACX_site4554] | 9.55
ATTTTCATGATAAAGGTGCAATTATTTTTATAAGAA | 10.8
TATATATATAAATGAATGCACTTTAGAAAAAAGTAC | 8.52
TACATACATATATTATGTACATATTTTATTTTTATT [XGTACX_site1642] | 7.08
TTCTATTTGTAAAATTGTACAAAATAAATAACAAAA [XGTACX_site1007] | 7.04

Sequence | gcPBM binding intensity (ln)
TACGTTATATACAACTGTACTTGGATAATTATTAAC [XGTACX_site5614] | 7.13
AAAAAGAACACAAAAAGTACAAAAATTATAATGATA [XGTACX_site2676] | 6.98
AAATTAAATAAATTTACACACTAAAAATTACATATA [CACACA_site1054] | 6.88
CACCCTTTGTTTTAGAGTACATATGTATATACGTAA [XGTACX_site7964] | 7.53
ATATTTTTATTTTCTTTACACACCACATAATTTTTT [CACACA_site4060] | 7.09
ATAGATGCATATTATACACACATATGTAAATACATT [CACACA_site4691] | 7.06
TTTTGAAGTAACAAATAAATAAATAAATATATAAAA [GTGCAC_negctrl_site517] | 6.92
CATTTTGTTTTAAAGTGTACATTATGTAATATAAAA [XGTACX_site647] | 7.15
AAATGAACAAGTGGCACACACACATTCTAACTAATT [CACACA_site3203] | 6.93
TTTTCAAAAATATATACACACATGCATATTACGGTG [CACACA_site775] | 6.98
AATATATAAACACGTACACACACATATATGTATATA [CACACA_site9168] | 7.39
ATCATATTTATGTTGGTGCATTATACATAAAGTTTA [GTGCAC_site9574] | 10.2
CATGTATGTACCATGGTGCAACAATATTTTTAACAA [GTGCAC_site9597] | 10.6
GTCTATATATTTTAGGTGCAACGTAAATGTAAAAAT | 10.7
TTCGTATATTATTAATGTACATTATAAAATCAATAT [XGTACX_site5751] | 7.08
TAATTATGCCAACACACACACACACCCAACTAAAAA [CACACA_site8823] | 7.32
AAGATTAGGTTAATTAGTACTTATTATATTGTAATG [XGTACX_site3653] | 6.85
AAATATAATTAATGATGTACACTTATAGATATTGAT [XGTACX_site8435] | 7.09
TGAACTCACGAGCACACACACACATATATATATATA [CACACA_site8248] | 9.18
AATAATTCATCATATGCACACACAATACCAAAATGT [CACACA_site7945] | 8.05
TAATGGATTATACGTGCACACATATATACAAATAAA [CACACA_site8116] | 10.5
CTGTACACTTAAACGGTGCAAAAAGAAAAAAAAGAA | 10.9
TATTTTATCATTTGCACACGCACACCCACATAAAAA [CACACA_site354] | 8.03

Sequence | gcPBM binding intensity (ln)
TATAATAAAATTTTTACACACTTTAAAAAAAAAAAA [CACACA_site524] | 6.88
TGTATAATATTTGGTGCACACAAATTAACAACTGTT [CACACA_site9245] | 11.4
AGATATTATAATTAATGTACAAAAAGAAAAAATAGA [XGTACX_site8964] | 7.04
TTTTTTATTAAATATATATAATAATAATAATTTGTA [CACACA_negctrl_site1719] | 6.88
CATTATGTCATAAATGCACACATATATATATACATA [CACACA_site8454] | 7.38
TATACCAATGAATGAGTGCAAAGAAGATAAGGAAAA | 8.58
ATAAAATATATATGCACACACATATATATTTCATAC [CACACA_site3547] | 7.24
CCAACATGCCCACGCACACACAAAAAAAGCATGCAT [CACACA_site4217] | 7.23
ATGCAAAATAAAGAAGCACACAAAAATGAAATATAT [CACACA_site9217] | 7.2
TTATTTTTAATATCGGTGCAACAAAAAGGAAAAGAT [GTGCAC_site9482] | 9.64
AATATTTATGGGTGCACACAAACATACAGATATATA [CACACA_site5810] | 12.1
GAAGTAGATGGAAAAGTGCACTGTAATGGTTATATT | 10.3
TTTTTTAAAATATATATAATGAATTTTTTTTTTTTT [CACACA_negctrl_site1577] | 7.05
ATGAATAAATAGGTCACACACAAATATATATAAATA [CACACA_site2416] | 6.98
TCTTTATCCTTTCTCTTTTTATTAATTATAATATTC [TGCATGCA_negctrl_site584] | 6.99
ATATATATATATATAACACACGTGTATTTATCTGTA [CACACA_site5922] | 9.33
GTATATGAGAAAAAAAGTACATGCACAAAATGTATA [XGTACX_site6441] | 7.42
TACTTTTATATGAATACACACAGGAATATAAATATG [CACACA_site7647] | 7.2
CCATATTTAATAAAATGTACTCATTCTTTTATTTTA [XGTACX_site7802] | 7.11
TATATATGCATTAAAGTGTTTTTTTTTTTTTTTTTT [CACACA_negctrl_site1353] | 7.72
AGCATTAAAAATGGAATGGAATTAAGCTATATATTA [CACACA_negctrl_site1571] | 6.63
TTAGCAGGACGTTTGGTGCACGTACTGTTTTTCTTT [GTGCAC_site9856] | 10.3
ACATACATATGTAAATGTACAAAATATCCATAGATT [XGTACX_site2782] | 6.81

Sequence | gcPBM binding intensity (ln)
GATTCATCTAAACACCGTACATATTATATATATATA [XGTACX_site6030] | 9.22
AACACATACATATATGCACACATTTTATTCCATTAT [CACACA_site2834] | 8.05
ATATCGGGTGCATTAACACACATTTATTTGAATAAA [CACACA_site2350] | 11.7
ACATAAAATTGTTAAAAAATTGTATAAATAATACAT [XGTACX_negctrl_site557] | 6.81
AGGTCTGTTTTATATTGTACATAAAAAGTGCACATG [XGTACX_site4529] | 11.4
CTTTTTATTTAGGAGGTGCATGTAATACGGAACATA | 10.9
TTTTATAAACAGAGGGGTACGGGAAAAAAAAAAAAA [XGTACX_site1480] | 7.11
AAAGAATTATATAAGGTGCACGAATGTTTCTTTAAT | 10.9
TTTTTTATTTTGTGCACACACATAAAAATATAAATA [CACACA_site6497] | 9.8
TATATATATGTGTTTACACACAATAATGAATTAAAA [CACACA_site4659] | 7.28
TACAGTTCAATGAAGGTGCAATTAATATATAAAATA | 10.2
AAAATATAAATTCATGTGCACATATATATTTTGTTA [GTGCAC_site9782] | 8.24
AAAATAAAAAGAAAAAGAAAAAAGGGGGGGTAGGGG [CACACA_negctrl_site1048] | 7.86
ATATAAATTTAATACACACCCAAAAAAAAAAAAAAA [CACACA_site3750] | 6.89
TCTATTAACTGATGTGCATGTTATAACCTAGAAGTA [TGCATGCA_site359] | 7.42
TTTTTCTCTTTAAGGTGTACAATAATACAGTAACCA [XGTACX_site300] | 7.44
GTAGATATTTATTGAGTGCATGTTATAAAGGGAAAA [GTGCAC_site9481] | 9.62
ATTACATACGAGCACACGTAAAAGTATAATATAAAA [GTGCAC_negctrl_site446] | 6.94
AAATTGAGACAACAGGTGCATATAAATATACAGTGT [GTGCAC_site9634] | 10.6
GTCCTCATCCACTATGCACACAAAAAAGAAATACAC [CACACA_site9131] | 8.48
ATTTTTTCATATTCTACACACGTGAACAAATGAGTC [CACACA_site5635] | 7.21

Source: the supplement of paper PMC11417369
